Usually inhibition stands for the change of the read-out against control, counted positive when it falls.

This note sets out measurements from PubChem BioAssay AID651650 (Sanford-Burnham Center for Chemical Genomics, 2012).

The target of this assay is Neuropilin-1 (Homo sapiens) (UniProt O14786). Description: NRP-1 b1b2 CendR peptide binding inhibitors, dose response, biochemical, FP and AlphaScreen panel (AID 651650). As to conditions: NRP-1 b1b2 / RPARPAR peptide binding, FP or AlphaScreen; run 1, at 100 µM (top of the series). (Bead proximity is the source of the signal in Alpha formats.)
Neuropilin-1 (Homo sapiens), sequence (O14786 whole entry, looked up): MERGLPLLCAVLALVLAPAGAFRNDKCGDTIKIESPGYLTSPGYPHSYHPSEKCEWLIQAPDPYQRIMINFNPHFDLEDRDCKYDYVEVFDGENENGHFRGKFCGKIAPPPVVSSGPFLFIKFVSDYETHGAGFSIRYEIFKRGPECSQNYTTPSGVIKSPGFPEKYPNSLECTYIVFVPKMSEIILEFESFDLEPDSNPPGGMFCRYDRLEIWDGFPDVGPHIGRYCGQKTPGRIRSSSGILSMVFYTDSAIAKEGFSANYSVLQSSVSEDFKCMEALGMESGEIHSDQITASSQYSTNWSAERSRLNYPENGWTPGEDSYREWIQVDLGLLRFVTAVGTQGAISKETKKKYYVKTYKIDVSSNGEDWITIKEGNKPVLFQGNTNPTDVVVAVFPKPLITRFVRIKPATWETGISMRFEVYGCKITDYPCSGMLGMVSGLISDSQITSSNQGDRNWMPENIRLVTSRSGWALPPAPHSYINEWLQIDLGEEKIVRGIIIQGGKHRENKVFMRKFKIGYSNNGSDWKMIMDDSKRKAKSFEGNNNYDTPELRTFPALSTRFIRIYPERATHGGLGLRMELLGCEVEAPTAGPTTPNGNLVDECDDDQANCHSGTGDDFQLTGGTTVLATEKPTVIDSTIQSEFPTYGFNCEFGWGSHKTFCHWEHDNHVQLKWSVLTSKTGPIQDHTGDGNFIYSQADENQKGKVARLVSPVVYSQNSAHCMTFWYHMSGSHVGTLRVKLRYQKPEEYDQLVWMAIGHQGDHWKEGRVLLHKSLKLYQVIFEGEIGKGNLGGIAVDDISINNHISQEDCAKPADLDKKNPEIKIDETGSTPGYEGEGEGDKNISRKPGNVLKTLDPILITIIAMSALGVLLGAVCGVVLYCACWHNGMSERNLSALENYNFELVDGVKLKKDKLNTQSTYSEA
As for `CCO[C@@H]1OC(C(=O)NCc2ccccc2)=C[C@H](c2ccc(Br)cc2)[C@H]1CCCO`, the inhibition came out at 102%. Turning to `CCN1C(=O)C(=O)c2cc(C)ccc21`, the inhibition was 13.5%. In the case of `CSCCC(NC(=O)c1ccc(Cl)cc1Cl)C(=O)NCC(c1cccs1)N(C)C` (stereo not drawn), the inhibition is 31.9%.

In the case of `CCOC(=O)C(NC(=O)CC(C)C)(Nc1sc(C)c(CC)c1C#N)C(F)(F)F` (stereo not drawn), the inhibition was -7.38%. `COc1cccc(C(=O)N2N=C(c3ccccc3)CC2(O)C(F)(F)F)c1` (stereo not drawn): the inhibition was found to be 35.9%. As to `O=C(Cn1ccc(NC(=O)OCc2ccccc2)nc1=O)NCCCn1ccnc1`, the inhibition amounted to 48.6%. As to `Cn1c(=NC(=O)COc2ccccc2)sc2ccccc21`, the inhibition was -1.2%. Consider `CCn1c(SCC(=O)c2ccccc2)nnc1-c1cccs1`, for which the inhibition is 45.2%. Turning to `Cn1cccc1C1Nc2ccccc2NC2=C1C(=O)CC(C)(C)C2` (stereo not drawn), the inhibition is 12.9%. Turning to `OCCNc1ncnc2ccc(Br)cc12`, the inhibition came out at 66.8%. Regarding `CCOC(=O)Cc1csc(NC(=O)CSc2ncnc3c2cnn3-c2ccccc2Cl)n1`, the inhibition came to 11.5%.

For the molecule `CC(C(=O)N1CCN(c2ccc(Cl)cc2)CC1)c1ncc(C(F)(F)F)cc1Cl` (stereo not drawn), the inhibition was -2.5%. Turning to `CCc1cccc(NC(=O)CCc2c(C)nn(-c3ccc(N4CCOCC4)nn3)c2C)c1`, the inhibition turned out to be 75.8%.

As for `Cc1ccc(C)c(-n2c(SCC(=O)NC(C(=O)O)C(C)C)nnc2-c2cccc(Cl)c2)c1` (stereo not drawn), the inhibition was 46.2%. In the case of `NC(=O)C1=C[C@H](c2ccc(Br)cc2)C[C@H](OCc2ccc(CO)cc2)O1`, the inhibition is 36.9%. With `COc1ccc(C(O)c2nc(-c3ccc4ccccc4c3)cs2)cc1` (stereo not drawn) the figure was 26.1%. For `O=C(c1ncn(Cc2ccccc2)c1C(=O)N1CCc2ccccc2C1)N1CCc2ccccc2C1`, the inhibition amounted to 23%.

Consider `O=C(CCn1c(=O)c2cccn2c2cccnc21)NCc1cccc(Cl)c1`, for which the inhibition worked out at 5.81%. As for `Cc1ccc(NC(=O)COc2ncnc3c(Cl)cc(Cl)cc23)cc1[N+](=O)[O-]`, the inhibition was -2.85%. For the molecule `COc1ccc(C(=O)COC(=O)C(CCSC)NS(=O)(=O)c2ccc(Cl)cc2)cc1` (stereo not drawn), the inhibition was -2.36%. To `O=C(CSc1nnc(Cc2ccccc2)n1Cc1ccccc1)NCc1ccco1` belongs 8.68%; to `O=C(COc1cc(Cl)c(Cl)cc1Cl)Nc1ccc([N+](=O)[O-])cc1Cl`, 38.3%. For the molecule `COC(=O)c1cccc(NC(=S)NCCC2=CCCCC2)c1`, the inhibition worked out at 4.3%. In the case of `CCCCC1CCC(C(=O)NC2CCS(=O)(=O)C2)CC1` (stereo not drawn), the inhibition is 16.6%. Turning to `CN(c1ccc(OCC(=O)OCC(=O)Nc2ccc([N+](=O)[O-])cc2)cc1)S(=O)(=O)c1cccs1`, the inhibition came out at 58.7%.

Turning to `NC(=S)NNC(=S)Nc1ccccc1`, the inhibition turned out to be 9.47%. With `CC1(C)c2ccccc2C(=O)c2ccccc21`, the inhibition is -7.21%. With `N#CC(C#N)=Cc1cc2ccccc2nc1N1CCCCC1` the figure was -3.26%; with `O=C(Nc1cc(C(F)(F)F)ccc1N1CCCC1)C1CC(=O)N(Cc2ccccc2)C1` (stereo not drawn), 2.78%. In the case of `CC(C)(C)OC(=O)N1CCN(C(=O)c2[nH]cnc2C(=O)NCc2ccccc2)CC1`, the inhibition was 34.4%. For `CC(C)(C)OC(=O)N1CCC(NC(=O)c2nc[nH]c2C(=O)N2CCc3ccccc3C2)CC1`, the inhibition worked out at 25.2%. Regarding `Cc1cc(=O)n2nc(N3CCCC(C(=O)N4CCOCC4)C3)sc2n1` (stereo not drawn), the inhibition turned out to be 17%. Regarding `O=C(OCn1nnc2ccccc2c1=O)c1ccc(Br)o1`, the inhibition worked out at 25.4%. With `CCCNC(=O)[C@H]1N2C(=O)c3c(ccc(OC)c3OC)C2SC1(C)C` (stereo partly drawn), the inhibition amounted to 51.5%. As to `CCOc1ccc(N2C(=O)CC(N3CCN(c4ccc(Cl)cc4)CC3)C2=O)cc1` (stereo not drawn), the inhibition turned out to be 86.2%. As to `Cc1cc(S(=O)(=O)NC2CCCCC2)ccc1OCC(=O)N1CCOCC1`, the inhibition was 97.6%. On to `CCOc1ccc(C2CC(c3ccc(CC)cc3)n3nc(N)nc3N2)cc1` (stereo not drawn), for which the inhibition was 4.44%. With `COC(=O)N[C@@H]1C[C@H]2[C@@H]3CC[C@H]4C[C@@H](OC)CC[C@]4(C)[C@H]3CC[C@]12C` the figure was 57.8%.
